Results taken from the supplement of paper PMC8253809.
Several values for one entry are separate records, joined by “and”; a condition that tells them apart may be missing. Equal entries are not always repeated.

Assays:
Assay in all cases: growth inhibition (% activity, log2 RLU normalised to DMSO / staurosporine); higher = more growth inhibition
Conditions in all cases: 33 µM
DIPGX29 = system: DIPGX29 (H3.3 K27M diffuse intrinsic pontine glioma line)
Procedure, shortened: (§1)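 Approved drugs were tested in triplicate at a single final concentration of about 33 μM for 7 days at 37 °C, 5% CO2, on pHGG cell lines and H9-derived neural stem cells. Readout was CellTiter-Glo luminescence, log2-transformed and scaled per plate to % activity between solvent and positive control wells. The median over replicates gives the growth-inhibition value.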

DIPGX37 = system: DIPGX37 (H3.3 K27M diffuse intrinsic pontine glioma line)
Procedure, shortened: as §1

DIPGX7 = system: DIPGX7 (H3.3 K27M diffuse intrinsic pontine glioma line)
Procedure, shortened: as §1

DIPGX9 = system: DIPGX9 (diffuse intrinsic pontine glioma line)
Procedure, shortened: as §1

HGGX39 = system: HGGX39 (paediatric high-grade glioma line)
Procedure, shortened: as §1

HGGX6 = system: HGGX6 (H3.3 G34R paediatric high-grade glioma line)
Procedure, shortened: as §1

HNSC = system: HNSC
Procedure, shortened: as §1

SUDIPGIV = system: SUDIPGIV (diffuse intrinsic pontine glioma line)
Procedure, shortened: as §1

SUDIPGVI = system: SUDIPGVI (diffuse intrinsic pontine glioma line)
Procedure, shortened: as §1

SUDIPGXIII = system: SUDIPGXIII (diffuse intrinsic pontine glioma line)
Procedure, shortened: as §1

Row | SMILES | growth inhibition (DIPGX29) | growth inhibition (DIPGX37) | growth inhibition (DIPGX7) | growth inhibition (DIPGX9) | growth inhibition (HGGX39) | growth inhibition (HGGX6) | growth inhibition (HNSC) | growth inhibition (SUDIPGIV) | growth inhibition (SUDIPGVI) | growth inhibition (SUDIPGXIII)
1 | Cc1c(N)nc(C(CC(N)=O)NCC(N)C(N)=O)nc1C(=O)NC(C(=O)NC(C)C(O)C(C)C(=O)NC(C(=O)NCCc1nc(-c2nc(C(=O)NCCC[S+](C)C)cs2)cs1)C(C)O)C(O[C@@H]1O[C@@H](CO)[C@@H](O)[C@H](O)[C@@H]1O[C@H]1O[C@H](CO)[C@@H](O)[C@H](OC(N)=O)[C@@H]1O)c1cnc[nH]1 (stereo not given in full) | 3.71% | 5.42% | 1.63% | 17.8% | 8.29% | 4.24% | 56.5% | 32.5% | 1.68% | 4.14%
2 | CN1c2ccccc2C(NCCCCCCC(=O)O)c2ccc(Cl)cc2S1(=O)=O (stereo not given) | -1.12% | -3.13% | -0.607% | 0.503% | -0.419% | 0.961% | -2.51% | -2.29% | -1.84% | 0.605%
3 | CN(C)C(=O)Oc1cccc([N+](C)(C)C)c1 | -3.32% | 0.574% | -0.239% | -1.38% | -0.512% | -1.84% | -0.376% | -1.46% | -1.83% | 1.72%
4 | CN1C(=O)CCS(=O)(=O)C1c1ccc(Cl)cc1 (stereo not given) | 0.502% | 0.814% | 0.531% | 1.13% | 2.2% | 1.29% | 2.59% | 0.226% | -0.17% | -0.0547%
5 | COc1ccc(C(CN(C)C)C2(O)CCCCC2)cc1 (stereo not given) | 1.29% | 1.34% | 1.7% | 0.288% | 0.682% | -0.233% | 1.61% | 0.0945% | -1.13% | -0.0836%
6 | C[N+](C)(C)CCCCCCCCCC[N+](C)(C)C | 0.486% | -0.577% | 1.7% | 1.41% | 3.26% | 2.4% | 1.52% | 0.278% | 4.87% | -1.36%
7 | CC(C)NCC(O)c1ccccc1Cl (stereo not given) | 0.364% | -1.04% | -0.863% | -0.306% | 2.3% | 1.8% | -2.5% | 0.901% | 0.486% | -0.265%
8 | CCCCCCCCCCCCCCCC[n+]1ccccc1 | 59.1% | 58.4% | 62.7% | 52.2% | 59.6% | 35.8% | 76.6% | 55.8% | 62.8% | 72.8%
9 | C[C@@H]1CC[C@H]2[C@@H](C)C(=O)O[C@@H]3O[C@@]4(C)CC[C@@H]1[C@]32OO4 | 3.47% | -0.962% | 4.12% | 4.81% | 4.98% | 4.39% | 14.5% | 12.8% | -4.44% | 20.5%
10 | CCC1(c2cccc(O)c2)CCCCN(C)C1 (stereo not given) | 0.813% | 0.766% | -0.204% | 0.246% | -0.148% | -2.47% | 18.5% | -0.915% | -3.26% | -1.39%
11 | O=S(=O)(F)Cc1ccccc1 | 0.493% | -0.634% | -0.837% | -0.877% | -0.194% | -1.52% | -0.438% | -0.0165% | 1.21% | 0.305%
12 | CCC1=C[C@H]2CN3CCc4c([nH]c5ccccc45)[C@](C(=O)OC)(C2)[C@H]13 | -4.07% | -1.56% | -1.78% | -1.01% | -1.76% | -3.94% | -4.27% | 2.26% | -1.41% | -2.44%
13 | COc1cc2c(cc1OC)[C@@]13CCN4CC5=CCO[C@H]6CC(=O)N2[C@H]1[C@H]6[C@H]5C[C@H]43 | -3.31% | 0.569% | 3.92% | 0.679% | 5.09% | -3.27% | 19.6% | 0.395% | 1.58% | 10.4%
14 | CC[C@@]1(O)C(=O)OCc2c1cc1n(c2=O)Cc2cc3ccccc3nc2-1 | 11.8% | -1.33% | 11.4% | 14.7% | 39.5% | 13.4% | 65.8% | 46.6% | 2.42% | 2.77%
15 | N[C@@H]1C[C@H]1c1ccccc1.N[C@H]1C[C@@H]1c1ccccc1 | 1.4% | 3.63% | 2.09% | -0.549% | 5.28% | 2.4% | 3.66% | 1.14% | 3.88% | 0.0986%
16 | C[N+]1(C)[C@@H]2C[C@@H](OC(=O)[C@H](CO)c3ccccc3)C[C@H]1[C@@H]1O[C@@H]12 | -0.834% | 1.29% | 0.707% | 0.849% | 2.27% | 2.07% | -1.37% | -0.286% | 0.639% | 0.798%
17 | CCC1(c2ccc(N)cc2)CCC(=O)NC1=O (stereo not given) | -0.867% | 0.792% | 0.848% | 0.885% | 1.68% | 2.54% | -1.67% | -1.8% | 0.634% | -0.67%
18 | CN(C)[C@@H]1C(=O)C(C(N)=O)=C(O)[C@@]2(O)C(=O)C3=C(O)c4c(O)cccc4[C@@](C)(O)[C@H]3[C@H](O)[C@@H]12 | 0.568% and -1.27% | 1.33% and -2.42% | 0.754% and -1.23% | 1.93% and -1.22% | 2.88% and -0.945% | 1.26% and -1.1% | 0.393% and 0.992% | 2.12% and -1.5% | -1.25% and -0.24% | 1.12% and 0.41%

Row | SMILES | growth inhibition (DIPGX29) | growth inhibition (DIPGX37) | growth inhibition (DIPGX7) | growth inhibition (DIPGX9) | growth inhibition (HGGX39) | growth inhibition (HGGX6) | growth inhibition (HNSC) | growth inhibition (SUDIPGIV) | growth inhibition (SUDIPGVI) | growth inhibition (SUDIPGXIII)
19 | O=c1[nH]c2ccccc2n1CCCN1CCC(n2c(=O)[nH]c3cc(Cl)ccc32)CC1 | 1.24% | -0.863% | 0.225% | -0.635% | 3.76% | 1.12% | 1.78% | -1.4% | -2.62% | -2.52%
20 | CNCC(=O)c1ccc(O)c(O)c1 | -1.95% | 2.52% | -0.724% | -0.688% | 0.248% | -0.714% | -1.87% | 0.154% | -1.65% | 3.12%
21 | NCC(O)c1ccc(O)cc1 (stereo not given) | -0.0577% | 1.17% | 0.265% | -0.182% | 2.12% | -2.95% | 22.2% | 1.19% | -3.26% | -3%
22 | C#C[C@]1(O)C=C[C@H]2[C@@H]3CCC4=CC(=O)CC[C@@H]4[C@H]3CC[C@@]21CC | 1.62% | 0.668% | 0.599% | 1.55% | 1.48% | 3.32% | 0.901% | 0.673% | 1.89% | 0.6%
23 | CCC1(C)CC(=O)NC(=O)C1 | -3.05% | -2.24% | 4.09% | -2.78% | -4.36% | -4.73% | 7% | -2.82% | -6.09% | -0.846%
24 | CC(=O)OC12COC1CC(O)C1(C)C(=O)C(O)C3=C(C)C(O)CC(O)(C(OC(=O)c4ccccc4)C21)C3(C)C (stereo not given) | 7.46% | 3.33% | 4.76% | 9.41% | 14.7% | 6.8% | 11.9% | 21.5% | 1.87% | 3.01%
25 | CCOC(=O)c1cncn1[C@H](C)c1ccccc1 | 1.12% | 2.21% | 2.54% | 2.62% | 1.86% | 2.36% | 3.19% | -0.15% | 2.48% | 0.0732%
26 | N.N.[Cl][Pt][Cl] | -1.13% | 0.384% | 0.191% | 0.402% | -0.146% | -3.02% | -5.11% | -3% | -1.15% | 1.82%
27 | CNC(=O)Oc1ccc2c(c1)[C@]1(C)CCN(C)[C@@H]1N2C | -0.0328% | 2.09% | -0.713% | -0.267% | -1.19% | 1.68% | -0.354% | -0.781% | 2.19% | 1.12%
28 | COC(=O)C1=CCCN(C)C1 | 2.02% | 4.11% | 0.892% | 1.35% | 1.54% | 1.61% | 1.06% | 0.353% | 3.57% | 1.1%
29 | CC(C)N(CCNC(=O)CN1CCCC1=O)C(C)C | 2.94% | 3.86% | 1.76% | 4.77% | 3.31% | 3.19% | 1.2% | -0.694% | 3.19% | 2.1%
30 | C/C=C(\C)C(=O)N[C@@H](c1ccccc1)[C@@H](O)C(=O)O[C@H]1C[C@@]2(O)[C@@H](OC(=O)c3ccccc3)[C@@H]3[C@]4(OC(C)=O)CO[C@@H]4C[C@H](O)[C@@]3(C)C(=O)[C@H](OC(C)=O)C(=C1C)C2(C)C | 11.3% | 8.35% | 8.08% | 23.2% | 33.6% | 19.9% | 59.9% | 37% | 0.972% | 4.19%
31 | C=C1C[C@@H]2[C@H](CC[C@]3(C)C(=O)CC[C@@H]23)[C@@]2(C)C=CC(=O)C=C12 | 2.35% | 1.24% | 3.42% | 2.01% | 0.458% | -1.58% | -0.552% | -2.53% | -2.19% | 0.875%
32 | CCCN1C[C@H](CSC)C[C@@H]2c3cccc4[nH]cc(c34)C[C@H]21 | -0.00648% | -1.76% | -0.373% | -0.427% | 1.29% | 2.2% | -2.99% | 0.236% | 0.348% | -3.14%
33 | O=C(O[C@H]1C[C@H]2CC[C@@H](C1)[N+]21CCCC1)C(O)(c1ccccc1)c1ccccc1 | -4.33% | -1.91% | -0.848% | -3.62% | -4.77% | -4.81% | 20.6% | -1.98% | -6.45% | -0.149%
34 | COc1ccc(C(=O)N2CCCC2=O)cc1 | 0.75% | 0.424% | 2.24% | 0.251% | -0.804% | -0.258% | 0.808% | -2.06% | -5.15% | -1.15%
35 | NCC1(CC(=O)O)CCCCC1 | 2.13% and 0.326% | 4.84% and 0.615% | 3.15% and 1.16% | -0.041% and -0.903% | 2.36% and -1.3% | 2.04% and -2.75% | 2.28% and -0.457% | 1.22% and -1.85% | 2.85% and -1.96% | -1.15% and -0.111%
36 | C[C@]12CCC(=O)C=C1C=C[C@@H]1[C@@H]2CC[C@@]2(C)[C@H]1CC[C@@]2(O)CCC(=O)O | 0.155% | -0.641% | 2.17% | 1.05% | 0.878% | -0.966% | 37.3% | -0.186% | -0.451% | -0.386%
